# The list is not random: actives were taken first. Their share in the collection is about 1.3%.
# LmPK inh: qHTS Assay for Inhibitors of Leishmania Mexicana Pyruvate Kinase (LmPK). purified LmPK, Kinase-Glo ATP luminescence, 1 h. actives 0.37% (n = 290,000). Potency, µM (top dose mostly 57.5 µM), actives largely listed as inhibitors
# Target sequence (Q27686 whole entry, looked up): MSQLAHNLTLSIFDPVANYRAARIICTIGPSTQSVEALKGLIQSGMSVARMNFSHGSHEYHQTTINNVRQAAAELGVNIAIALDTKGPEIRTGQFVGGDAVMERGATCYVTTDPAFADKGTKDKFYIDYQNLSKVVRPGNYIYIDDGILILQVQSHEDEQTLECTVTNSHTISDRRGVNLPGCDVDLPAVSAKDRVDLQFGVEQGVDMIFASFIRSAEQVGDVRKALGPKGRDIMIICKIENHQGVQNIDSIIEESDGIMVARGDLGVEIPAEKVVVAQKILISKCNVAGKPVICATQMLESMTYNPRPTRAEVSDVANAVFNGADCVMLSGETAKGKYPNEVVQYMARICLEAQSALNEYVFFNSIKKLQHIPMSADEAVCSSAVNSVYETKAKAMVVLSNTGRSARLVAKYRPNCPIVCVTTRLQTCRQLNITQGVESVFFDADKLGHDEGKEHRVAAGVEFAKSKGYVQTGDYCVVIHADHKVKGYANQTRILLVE
#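 In 50 mM imidazole pH 7.2 with 7 mM MgCl2, LmPK (0.1 nM) turned over PEP (0.5 mM) and ADP (0.1 mM) for 1 h at room temperature. Luciferase read-out of ATP.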
# TbPYK inhibitor: qHTS of Trypanosoma Brucei Inhibitors; TbPYK enzyme, Kinase-Glo Plus ATP luminescence, 45 min; Potency, µM (titrated, usually from 76.8 µM), most hits filed as inhibitors; actives 0.12% (n = 410,000); also: nearly all actives have a fitted effect of over 50% in size
#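 T. brucei PYK with substrate was exposed to pin-transferred compounds across a concentration series, then started with 130 uM ADP (final). After 45 min at room temperature, Kinase-Glo Plus luminescence was read, normalized and curve-fitted.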
# VACV Venus inh: qHTS for Stage-Specific Inhibitors of Vaccinia Orthopoxvirus: Venus Reporter Primary qHTS; Vaccinia virus Venus reporter expression, fluorescence; actives 0.46% (n = 330,000); AID 720580, 2013; Potency, µM (doses to about 36.5 µM), hits mostly inhibitors; calls by dose curve; tested in A549 cells; also: nearly all actives have a fitted effect of over 30% in size
# AMA1-RON2 inh: qHTS for Inhibitors of AMA1-RON; Towards Development of Antimalarial Drug Lead: Primary Screen. Plasmodium falciparum AMA1 (3D7) - RON2 peptide interaction. AlphaScreen AMA1-biotinylated RON2 peptide binding. Potency, µM (top dose mostly 58.2 µM), actives largely listed as inhibitors. actives 0.2% (n = 360,000). AID 720542, 2013; also: nearly all actives have a fitted effect of over 45% in size
#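 AMA1 (3D7) with his tag at 25 nM final met compounds first, then biotinylated RON2 peptide at 25 nM; detection used donor plus acceptor beads, 10 µg/mL apiece, read by AlphaScreen after 30 min at room temperature.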
# RE007 growth inh: qHTS Assay for Inhibitors of the HIV-1 protein Vpr; S. pombe RE007 Vpr strain, BacTiter-Glo ATP luminescence, 24 h; Potency, µM (top dose mostly 92.2 µM), most hits filed as inhibitors; actives 0.21% (n = 360,000); AID 651644, 2012; active = well fitted falling curve with a large enough effect; inconclusive = small, poorly fitted or top-dose-only effect; inactive = no such curve, though single readings can be large or run the other way; also: nearly all actives have a fitted effect of over 50% in size
#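 Fission yeast strain RE007, carrying one chromosomally integrated HIV-1 vpr copy, was seeded at OD 0.01 in PMG+AL medium with 23 nL pinned compound. After 24 h at 30 °C and 99% humidity, viability was read by BacTiter-Glo luminescence.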
# VACV mCherry inh: qHTS for Stage-Specific Inhibitors of Vaccinia Orthopoxvirus: mCherry Reporter Primary qHTS. AID 720579, 2013. Vaccinia virus mCherry reporter infection, fluorescence. actives 0.63% (n = 310,000). Potency, µM (highest dose often 36.5 µM), most hits filed as inhibitors; calls by dose curve; tested in A549 cells; also: nearly all actives have a fitted effect of over 35% in size
# A number is an active result; . = inactive; ? = inconclusive; / = not tested or not shown. Unless noted, calls follow the shape of the dose curve; as a rule, active = well fitted curve in the direction sought with a large enough effect; inconclusive = small, poorly fitted or top-dose-only effect, or another doubt; inactive = no such curve, though single readings can be large; an effect the other way counts as inactive or inconclusive.
SMILES,LmPK inh,TbPYK inhibitor,VACV Venus inh,AMA1-RON2 inh,RE007 growth inh,VACV mCherry inh
Cc1ccc(NCCC(=O)c2cccc([N+](=O)[O-])c2)c(C)c1,.,.,.,?,5.6µM,.
CCc1cc(C(=O)NCc2c(C)ncc3c2CCN(C(=O)C2=CCCC2)C3)no1,/,/,.,/,/,.
CCCCn1c(C23CC4CC(CC(C4)C2)C3)n[nH]c1=S,.,6.31µM,.,.,.,.
CCOC(=O)c1ccc(Nc2nc(=O)c3cccnc3s2)cc1,.,.,.,.,.,10µM
COc1cc2c(NC3CCN(C(C)C)CC3)nc(N3CCCN(C)CC3)nc2cc1OCCOCCN1CCCC1,/,/,3.55µM,/,/,?
O=C(O)c1ccccc1,/,.,.,.,.,.
O=C(Nc1cccc(/C=C/c2ccccn2)c1)c1ccc(-n2cncn2)c([N+](=O)[O-])c1,/,.,?,.,.,14µM
CC(=O)c1ccc(-n2c(-c3cc(-c4ccsc4)n[nH]3)n[nH]c2=S)cc1,20µM,?,.,.,.,.
Cc1ccc(-n2c(C)cc(-c3csc(N)n3)c2C)cc1,.,.,.,.,.,.
CCOC(=O)c1sc2nc(CSc3ccccc3)nc(N3CCC(C(N)=O)CC3)c2c1C,.,.,10µM,.,.,11µM
CCOC(=O)c1nnn(-c2nonc2-n2cccc2)c1C,.,.,.,.,.,/
Cc1cc(-c2csc(N)n2)c(C)n1C,.,?,.,28µM,.,/
Cc1cccc2cc(CNCCCN3CCCC3=O)c(N3CCN4CCCC4C3)nc12 (centres undefined),/,/,.,/,/,.
Cc1cnc(-n2ncc(C(=O)N(C)CC3COCCO3)c2C2CC2)nc1-c1cccs1 (centres undefined),/,/,.,/,/,.
OC1(c2cccnc2)CCN(Cc2ccc3c(c2)CN(Cc2ccsc2)CCO3)CC1,/,/,.,/,/,.
O=C(NCC1Cc2cccc(-c3cccnc3)c2O1)c1ccc2cc[nH]c2c1 (centres undefined),/,/,.,/,/,.
O=C(/C=C/Nc1ccccc1F)c1cccs1,16µM,?,.,.,.,.
CC1CCC2(CC1)NC(=O)N(NC(=O)CCl)C2=O (centres undefined),.,.,?,.,.,15.8µM
CCOc1cc(CNc2ccc(N3CCN(C(C)=O)CC3)cc2)cc(Br)c1OC,.,.,.,?,.,.
CCC(=O)OC1[C@@H](N2CCCCC2)C[C@H]2[C@@H]3CC[C@H]4C[C@H](OC(C)=O)[C@@H](N5CCCCC5)C[C@]4(C)[C@H]3CC[C@]12C (some centres undefined),/,.,/,/,/,/
COc1ccc(CN2CCc3nnc(CCc4ccccc4)n3CC2)c(OC)c1C,/,/,.,/,/,.
CCN(CC)C(=O)[C@H]1C[C@H](CC(=O)NCC23CC4CC(CC(C4)C2)C3)C(=O)N2CCc3c([nH]c4cc(-c5ccco5)ccc34)[C@]12C,/,.,11.2µM,.,.,?
O=c1nc(Nc2ccc(OCc3ccccc3)cc2)sc2ncccc12,.,.,.,.,.,0.79µM
CCSc1nnc(-c2cnn(-c3ccccc3)c2-n2cccc2)n1C,.,.,.,.,.,/
NC1=C(Br)C(=O)c2ncccc2C1=O,/,.,2.5µM,.,.,?
SMILES,LmPK inh,TbPYK inhibitor,VACV Venus inh,AMA1-RON2 inh,RE007 growth inh,VACV mCherry inh
CCOc1ccc2nc(N3CCCC3C(=O)N3CCC(c4nc5ccccc5o4)CC3)nc(C)c2c1 (centres undefined),/,/,.,/,/,.
Cc1c(C(=O)Oc2cccc3cccnc23)oc2ccccc12,.,.,.,.,40µM,.
CC1=C/C(=C(\c2cc(C)c(O)c(Br)c2)c2ccccc2S(=O)(=O)O)C=C(Br)C1=O,7.9µM,?,/,?,?,/
CCOC(=O)c1nnn(-c2nn3nnnc3c3ccccc23)c1C,.,.,?,.,.,8.9µM
COc1ccc(-c2nc3cc(C)ccc3cc2CN(C(=O)c2cc(C)nn2C)C2CC2)cc1OC,/,/,.,/,/,.
CCOc1ccc(C(=O)Nc2cccc(C)n2)cc1,15.8µM,.,.,.,?,.
CCC1CN(Cc2cn[nH]c2-c2ccccc2)Cc2cc(OC)ccc2O1 (centres undefined),/,/,.,/,/,.
COC(=O)c1ccc(CN2C[C@H](Sc3ccccn3)C[C@H]2C(=O)N(C)C)cc1,/,/,.,/,/,.
CCC(C)(C)c1ccc(OCCCC[n+]2cccc(C)c2C)c(C(C)(C)CC)c1,.,.,/,.,28µM,/
COc1ccccc1C1CN(Cc2c(C)nn(C)c2Cl)Cc2ccccc2O1 (centres undefined),/,/,.,/,/,.
CCOC(=O)Cn1nnc2c(sc3nc4c(c(-c5ccc(Cl)cc5)c32)CCC4)c1=O,.,.,.,.,.,/
Cc1nnc(SC2CC(=O)N(c3ccccc3)C2=O)s1 (centres undefined),.,.,.,.,39.8µM,/
O=S(=O)(c1ccc2nc(-c3ccco3)c(-c3ccco3)nc2c1)N1CCOCC1,.,16µM,.,.,.,/
CC(C)c1c(C(=O)NCc2ccccn2)cnn1-c1nccc(-c2ccccc2F)n1,/,/,.,/,/,.
Cc1occc1C(=O)N/N=C/c1cnn(C)c1C,16µM,.,/,.,.,/
COc1cc(OC)c(OC)cc1/C=N/n1c(-c2n[nH]c3c2CCC3)n[nH]c1=S,.,2.5µM,/,.,.,/
CCCn1c(-c2ccc(OC)cc2)nc2ccccc21,.,.,/,.,.,/
CC(=O)/C(C#N)=C1\NC(=O)C(Cc2ccc(F)cc2)S1 (centres undefined),.,.,.,.,.,.
COc1ccc2nc(NN=C(C)c3ccccn3)cc(C)c2c1,/,.,?,?,?,1µM
C[C@]12CC[C@@H]3c4ccc(O)cc4CC[C@H]3[C@@H]1CCC2=O,.,.,.,.,.,.
COc1ccc(/C=N/NC(=O)c2ccoc2C)cc1COc1c(C)cccc1C,.,.,?,.,.,13µM
COCCS(=O)(=O)N(Cc1ccccc1)[C@H](C(=O)OC)C(C)C,/,.,.,.,.,.
Cc1cn([C@H]2C[C@H](O)[C@@H](CO)O2)c(=O)[nH]c1=O,/,.,/,/,/,/
CC(=NNC(=S)SCc1ccccc1)c1ccccn1,/,.,?,.,.,10µM
CCN1CCCC1CNC(=O)c1cnn(-c2nccc(-c3cc(OC)ccc3OC)n2)c1C (centres undefined),/,/,.,/,/,.

# Bioassay records from PubChem BioAssay.
